# Compounds with a hit are over-represented: about 2.3% of the library has one in this group of screens.
# M1 ag = human M1 muscarinic receptor agonism; AID 588814; CHO-K1 hM1, Fluo-8 calcium fluorescence, agonist mode; 0% DMSO, 100% acetylcholine EC100; hit rate 0.33% among 360,000; activation, % at 3 µM; P11229;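 active = activation above the run's mean compound activation plus 3 SD, cut at about 16% in these data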;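 note: peak over basal fluorescence ratio within a 140 s kinetic read after compound addition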
# Target sequence (P11229 whole entry, looked up): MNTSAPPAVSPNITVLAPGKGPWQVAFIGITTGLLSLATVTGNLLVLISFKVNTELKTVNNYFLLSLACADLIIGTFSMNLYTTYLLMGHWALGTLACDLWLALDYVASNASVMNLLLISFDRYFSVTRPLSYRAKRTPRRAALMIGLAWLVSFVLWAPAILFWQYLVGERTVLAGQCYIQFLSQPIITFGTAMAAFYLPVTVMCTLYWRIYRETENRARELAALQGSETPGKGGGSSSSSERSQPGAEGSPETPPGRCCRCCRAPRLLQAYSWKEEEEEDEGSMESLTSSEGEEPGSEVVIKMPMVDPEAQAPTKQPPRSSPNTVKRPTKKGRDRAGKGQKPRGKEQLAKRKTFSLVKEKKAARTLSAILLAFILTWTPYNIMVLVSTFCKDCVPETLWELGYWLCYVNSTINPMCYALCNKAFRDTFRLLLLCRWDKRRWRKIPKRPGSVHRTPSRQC
# CHRM1 antagonist = human CHRM1 antagonism | CHO-K1 hM1, Fluo-8 calcium fluorescence, ACh EC80 antagonist | inhibition, % at 3 µM | hit rate 1.3% among 360,000;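 active = percent inhibition above its own plate's cutoff, namely the mean of that plate's compound wells plus 3 SD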;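 note: peak over basal fluorescence ratio during 140 s after agonist addition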
# CHO-K1 Ca antag = counter-screen for M1 antagonists: effect in parental CHO-K1 cells; inhibition, % at 3 µM; hit rate 0.6% among 360,000; ATP-induced calcium, Fluo-8 fluorescence;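 active = inhibition above a per-plate cutoff, the plate's mean sample inhibition plus 3 SD, cut at about 24% in these data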
# CHO-K1 Ca PAM = nonselective activator or artifact in parental CHO-K1 calcium assay; ATP EC20, Fluo-8 calcium fluorescence; 0% at ATP EC20, 100% at ATP max; activation, % at 3 µM; hit rate 0.02% among 360,000; AID 602247;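 active = activation above the run cutoff, the mean activation of all test compounds plus 3 SD, cut at about 40% in these data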;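 note: peak over basal fluorescence ratio in a 140 s read after ATP addition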
# M1 ag parental = M1 agonist counterscreen hit in parental CHO-K1 cells | activation, % at 3 µM | AID 602248 | hit rate 0.48% among 360,000 | Fluo-8 calcium fluorescence; scaled to maximal ATP response, vehicle zero; in the data active = activation above about 15%;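 note: untransfected CHO-K1 host cells lacking M1 receptor as counterscreen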
# CHRM1 PAM = human CHRM1 positive allosteric modulation; activation, % at 3 µM; hit rate 0.088% among 360,000; P11229; CHO-K1 hM1, Fluo-8 calcium fluorescence, ACh EC20; 0% = ACh EC20, 100% = maximal ACh; in the data active = activation above about 19%, passing the limit was not always enough
# A number is an active result; i = inactive.
SMILES,M1 ag,CHRM1 antagonist,CHO-K1 Ca antag,CHO-K1 Ca PAM,M1 ag parental,CHRM1 PAM
O=C(C1CCN(S(=O)(=O)c2cccc3nsnc23)CC1)N1CC=C(c2ccccc2)CC1,i,i,i,i,i,i
COc1cc(CNCc2cc(OC)c(OC)c(OC)c2)cc(OC)c1,i,i,i,i,i,i
COc1cc(C)c(NC(=O)C(=S)NCCc2ccccc2)cc1C,i,i,i,i,i,i
O=C(C1CCC(CNS(=O)(=O)c2cccc3nsnc23)CC1)N1CC=C(c2ccccc2)CC1 (centres undefined),i,i,26.2,i,i,i
Cc1cc(C)c(S(N)(=O)=O)c(C)c1N(C)S(=O)(=O)c1ccc(Cl)cc1,i,40,i,i,i,i
C[N+]1(C)CCCC(OC(=O)C(O)(c2ccccc2)c2ccccc2)C1 (centres undefined),i,99,i,i,i,i
CCCc1nnc(NC(=O)Cn2c(=O)oc3cc(Br)ccc32)s1,37,i,i,i,17,i
CCCCCc1ccc(OCCOCCn2c[n+](C)c3ccccc32)c(CCCCC)c1,i,79,i,i,i,i
Cc1ccc(CN(C(=O)CNC(=O)c2cccs2)C(C(=O)NCC2CCCO2)c2ccccc2)cc1 (centres undefined),i,43,i,i,i,i
C/C(=N\Nc1ccc2nncn2n1)c1ccc(Br)s1,i,i,i,i,i,i
CCCc1ccc(OCC(=O)Nc2cc(S(=O)(=O)CC)ccc2O)cc1,i,i,i,i,16,i
CCC(=O)N1CCCc2cc(S(=O)(=O)N3CCN(c4ncccn4)CC3)ccc21,i,i,24.2,i,i,i
COc1ccc(-n2nc(C(=O)NCC(=O)Nc3cc(OC)c(OC)c(OC)c3)c3ccccc3c2=O)cc1,i,27,i,i,i,i
COc1ccc(/C=C/C(=O)Nc2cccc(C(C)=O)c2)cc1,i,i,i,i,19,i
O=C(Nc1ccc(Cl)cn1)c1ccc2[nH]c(=O)c(=O)[nH]c2c1,i,i,i,i,i,i
CC[n+]1c(/C=C/c2cc([N+](=O)[O-])ccc2O)ccc2ccccc21,i,i,23.9,i,i,i
CC(=O)c1ccc(NC(=O)c2ccc(C)c(S(=O)(=O)N3CCOCC3)c2)cc1,i,i,i,i,i,i
CCOC(=O)c1cc(CC)sc1NC(=O)c1cc(OC)c(OC)c(OC)c1,i,i,32,i,i,i
O=C(NCCCN=C1NS(=O)(=O)c2ccccc21)c1ccc(Cl)cc1,i,i,i,i,i,i
Cc1cc(C)n(-c2nc(NC(C)(C)C)nc(NC(C)(C)C)n2)n1,i,i,i,i,i,i
COc1cccc(CN(C)C(=O)c2cccc(S(=O)(=O)NCc3ccccc3)c2)c1OC,i,i,i,i,i,i
O=C(NNC(=O)C1CC(=O)N(c2ccc3c(c2)OCCO3)C1)c1ccc(F)cc1 (centres undefined),i,i,27,i,i,i
COc1ccc2c(c1)c(=O)c(C(=O)c1ccccc1)cn2Cc1ccccc1,i,i,i,i,i,i
CC(=O)NC1C(=O)N=C(SC(C)C(=O)Nc2cccc(Cl)c2)NC1=O (centres undefined),i,i,i,i,15,i
COc1ccc(-c2c[n+]3c(n2-c2ccccc2)SCC3)cc1OC,i,i,i,i,i,i
SMILES,M1 ag,CHRM1 antagonist,CHO-K1 Ca antag,CHO-K1 Ca PAM,M1 ag parental,CHRM1 PAM
Cc1cc(=O)[nH]c(-c2ccccc2OC(F)(F)F)n1,i,i,i,i,18,i
Cn1cc2cc([N+](=O)[O-])ccc2n1,22.6,i,i,i,i,i
Cc1cnc2ncc3sccc3c2c1,i,i,i,i,i,i
c1ccc(N=NC2=NN(c3ccccc3)CS2)cc1,i,i,i,i,i,i
COc1ccc([N+](=O)[O-])cc1NC(=O)C(C)OC(=O)CSC(C)C(=O)Nc1cc(C)on1 (centres undefined),i,i,i,i,i,i
Cc1[nH]c2ccccc2c1/C=N/NC(=O)CNC(=O)c1ccco1,i,i,i,i,i,i
CC(=O)c1cccc(N/C=C\c2nnnn2-c2ccc(F)cc2)c1,i,i,i,i,15,i
CCN(CC)c1ccc(/C=C(/C#N)c2nc3ccc(C)cc3[nH]2)c(OC(C)C)c1,31,52,50,i,39,i
Cc1ccc(NC(=O)CSc2nn(-c3ccccc3)c(=S)s2)cc1S(=O)(=O)N(C)C,i,25,29,i,i,i
Cc1cccc(NS(=O)(=O)c2cccc(C(=O)NCC(c3ccco3)N3CCCCC3)c2)c1 (centres undefined),i,i,i,i,i,i
CC(C)(C)NC(=O)CSc1nc(Cc2ccccc2)nc2ccccc12,i,i,i,i,i,i
COc1ccccc1CNc1ncc(-c2ccc(F)cc2)n1C,i,45,i,i,i,i
CCOc1ccc(NC(=O)C(=O)NCCN2CCN(S(=O)(=O)c3ccccc3)CC2)cc1,i,i,i,i,i,i
COC(=O)[C@H](CC(C)C)N(Cc1ccccc1)S(=O)(=O)N(Cc1ccc(OC)cc1)[C@@H](CC(C)C)C(=O)OC,i,i,i,i,i,i
Cc1sc2ncnc(NCC(c3ccco3)N3CCCC3)c2c1C (centres undefined),i,91,i,i,i,i
COc1ccc(/C=C2\CN(Cc3ccccc3)C/C(=C\c3ccc(OC)c(O)c3)C2=O)cc1O,i,28.3,i,i,i,i
O=C(COC(=O)c1ccc(F)c(S(=O)(=O)N2CCOCC2)c1)NCCc1ccccc1,i,i,i,i,i,27
O=C1c2ccccc2C(=O)N1CCSC(=S)N1CCOCC1,i,i,i,i,i,i
Fc1ccc(N2CCN(C3=Nc4cccc5cccc3c45)CC2)cc1,i,88,i,i,i,i
COc1ccc(CCNc2nc(C)nc3c2oc2ccccc23)cc1OC,i,i,i,i,i,i
Cc1cccc(N2CC(O)(c3cccs3)[N+]3=C2CCCC3)c1 (centres undefined),i,i,i,i,i,i
Cc1sc(NC(=O)C2CCCO2)c(C(N)=O)c1C (centres undefined),i,i,i,i,i,i
Cc1c(C(=O)OC(C)C(=O)N(C)Cc2ccccc2)oc2ccccc12 (centres undefined),i,i,i,i,i,i
Cc1nn(CC(=O)NCCN2CCCCCC2)c(=O)c2nn(-c3ccccc3)c(C)c12,i,i,i,i,i,i
CCN(CC)CCSc1nnc(Nc2ccccc2)n1-c1ccccc1,i,96,i,i,i,i
O=S(=O)(/N=S1/CC=CCN1S(=O)(=O)c1ccccc1)c1ccccc1 (centres undefined),21,i,i,i,i,i
Cc1nn(CC(C)C)c(Cl)c1C(=O)N(C)CC(=O)Nc1ccc(Cl)cc1,i,i,i,i,i,i
Cc1ccc(NC(=O)C2Cc3ccccc3CN2C(=O)c2ccco2)cc1S(=O)(=O)N(C)C (centres undefined),i,i,i,i,i,i

# Bioassay records: PubChem BioAssay, The Scripps Research Institute Molecular Screening Center
